69 sequences from PubChem BioAssay AID1347426 (Functional Genomics Laboratory (NCATS/FGL), 2020) can be followed below.

The campaign covered roughly 31,000 sequences. About 1,400 (4.5%) were called active. This is one part of a sample in which actives are shown more often than they occur. Unmarked numbers belong to inactive results.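 How the source made its calls: active means median seed-adjusted z-score above 1 or below -1; inactive means the rest.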

A short description of this test: Novel Modifiers of Survival Motor Neuron (SMN) Protein: Gene Identification via Genome-wide siRNA Screen.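 Further: luminescence tracks full-length SMN protein made from the SMN2 reporter.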 To be noted: HEK293T SMN2-luciferase reporter, siRNA knockdown, 72 h; actives lie on both sides. The method, boiled down:
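HEK293T cells stably carrying an SMN2 promoter/splicing cassette–luciferase reporter were reverse-transfected with 1 pmol siRNA per well (druggable-genome library, 3 siRNAs per gene) and grown 72 h at 37 °C. Luminescence, normalized to negative-control siRNA and log10-transformed, was scored as MAD.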
In general terms: In a reporter assay the amount or activity of a reporter protein is the signal.
For the sequence AGAGGAGAGUGGAAUUCCATT against ARID3C, the median seed-adjusted z-score was -1.32 (active).

Take ACCACCAAAUGAAGAAUAATT against AKR7A3: the median seed-adjusted z-score was 0.455.

Turning to GAGAAGACCUUUAUACGAATT against XPOT, the median seed-adjusted z-score is 0.366.

Regarding CCAGCUGCCUACAAAGACATT against CLDN14, the median seed-adjusted z-score was -0.456.

As for UGCCUUAUCUGGAAGCAAATT against ERMAP, the median seed-adjusted z-score was -0.276.

For CGUCAAUUCCGGUACACUUTT against PIGM, the median seed-adjusted z-score is 1.36 (active).

GCUUCUACCCGGACGAAGATT against MYCN: the median seed-adjusted z-score was 0.00242.

Take CAAAGUCCAUGGAGUCUUUTT against RASA4: the median seed-adjusted z-score was -1.11 (active).

As to GAACCUCUAUUGUGGACAATT against TMEM1, the median seed-adjusted z-score was -0.191.

For the sequence ACUUUGCCUUCAAGCUCUATT against SERPINA13, the median seed-adjusted z-score was -0.403.

Turning to CAAUGGAUCGGCUUCCUUATT against ADRA2B, the median seed-adjusted z-score was 0.00853.

GCGAAGUGUUCAGACCAAATT against HEATR1: the median seed-adjusted z-score was -0.115.

For the sequence GCAUCAGCAUAAGUCCAUUTT against SIAH1, the median seed-adjusted z-score was 1.5 (active).

In the case of GCAGAACUGACAGUCGAUATT against DMTF1, the median seed-adjusted z-score was 0.396.

As to GCAAGGAGCUAGAGCCUUUTT against MOBKL2B, the median seed-adjusted z-score is -0.613.

Turning to CAUUCGCAUUCAGUCCAUATT against FRAP1, the median seed-adjusted z-score is -1.02 (active).

AUAUCAGGCUGGUUUACAATT against PLA2G15: the median seed-adjusted z-score is 0.

GGUCCUCAUUGAAAACGAATT against BTBD11: the median seed-adjusted z-score is -0.00434.

For UGAGAGCCCUAUUCCAGUATT against UBASH3A, the median seed-adjusted z-score is -1.1 (active).

Take CAAUGAAGAUAUGUUUAGATT against WBP5: the median seed-adjusted z-score is 0.452.

Turning to CAGCAGAGCCGAUCCAAGATT against GPR37L1, the median seed-adjusted z-score is -0.0348.

Consider CCACCUUUGCAACGCGGAATT against TPSD1, for which the median seed-adjusted z-score was 0.0848.

Consider GGCUGUAUCACAUCGGUUATT against CCR2, for which the median seed-adjusted z-score was -0.00107.

Take GGUUUGUCCCUUCGCUAUATT against LRRTM3: the median seed-adjusted z-score is -0.0808.

Take CAACCAUAGUUAAAGUUAATT against TCP1: the median seed-adjusted z-score was -1.02 (active).

AAUCGAUCCUCAAUCCUUATT against ZNF676: the median seed-adjusted z-score was -0.499.

As for GCAGCUUCAUAACCGAAGATT against PARP1, the median seed-adjusted z-score is -0.0913.

On to ACUGUGAAAUUGGACCAAUTT against RABIF, for which the median seed-adjusted z-score was 0.

Consider GGAGCUUCAGGUUGUCCGATT against RPUSD3, for which the median seed-adjusted z-score was 0.303.

Turning to CCCUCUCACCAUUACUUCATT against CRYAB, the median seed-adjusted z-score was 0.354.

CACCUGUUCUAUCACAGUATT against NOP2: the median seed-adjusted z-score is 1.15 (active).

Take GUUGUGGUCUGAUCAGUUATT against TUBA1A: the median seed-adjusted z-score is 0.284.

Take CCAUUGUAGUCUCUCCUCUTT against RECQL5: the median seed-adjusted z-score was 0.

Take GGCGGCAAGACGUAAGGAATT against SEMA3B: the median seed-adjusted z-score is 0.000251.

Take GAAUGAAUUCUCUACUCUATT against ERBB3: the median seed-adjusted z-score was -0.561.

In the case of UCCCGGGAAUUAAAACUUATT against EPHA6, the median seed-adjusted z-score is 0.0445.

For GCUUUGUAGAAUUUGCAGATT against TRNAU1AP, the median seed-adjusted z-score was 0.52.

With GGAUAUCUUCUAUGAUCUATT against SMAD7, the median seed-adjusted z-score is -0.25.

Take CCUUUAGCACGGAUAGUUUTT against ACAT2: the median seed-adjusted z-score is 1.25 (active).

In the case of CGCCGACUCUAUUCAUGCATT against RAB22A, the median seed-adjusted z-score was 0.321.

GAAGAUUGCUAAUGACAAUTT against GOT1: the median seed-adjusted z-score is 0.0103.

Take GGAAAACAAGCUCAUCAAUTT against HOXA6: the median seed-adjusted z-score is -0.282.

With GAAUUAGAGUUGAGGGUAATT against MYBPC1, the median seed-adjusted z-score was 0.295.

Regarding GGAAUUUACAUGGUCUAUUTT against PHF6, the median seed-adjusted z-score was -0.268.

Consider GCAAAGACCAUAAGAUUUATT against MYST1, for which the median seed-adjusted z-score was 0.

For the sequence CACUAGUUUUGUUAGCGAATT against ATP13A4, the median seed-adjusted z-score is -1.09 (active).

As for GGAUCUGGUUCAACUUGGATT against FUT3, the median seed-adjusted z-score is 0.11.

For GCGUGAAUGAGGUGGAUUATT against ETNK2, the median seed-adjusted z-score was -0.74.

For GAAAAACGAUGUAAGCAAUTT against ADH1A, the median seed-adjusted z-score is 0.624.

With GCUCAUACCUCGGAUGUCATT against GPR31, the median seed-adjusted z-score is -0.0381.

With GACUGGAGAUAUCAAGGAATT against SQLE, the median seed-adjusted z-score was -1.14 (active).

UCAGUGCCCUUGUAUCAAATT against CYP4F2: the median seed-adjusted z-score was -0.387.

AGAGCGACCUCACCACCAATT against RAB1B: the median seed-adjusted z-score was 1.55 (active).

In the case of CCUUGCUUGUGAGAGCAGATT against NPAS1, the median seed-adjusted z-score is -0.386.

For the sequence GGAGUUCGCAAAAUCGUCATT against NRK, the median seed-adjusted z-score was 0.0687.

Regarding GAGUUAGGGAAAAAGCGUATT against ANK3, the median seed-adjusted z-score was 0.0252.

Take GGACUCUCAUGAGUGCUGATT against ACP2: the median seed-adjusted z-score was -0.00569.

Consider AGAUUGUAGUUGUGGAUCATT against CDH15, for which the median seed-adjusted z-score is 0.

CAUCCACACUUCUCCAGAATT against HK1: the median seed-adjusted z-score was -0.129.

Take GGAUGCCCACUGUAUCAUATT against MYST2: the median seed-adjusted z-score is -1.46 (active).

For the sequence CCACCGACGACAAUCUGUATT against ATP4A, the median seed-adjusted z-score was 0.

Regarding GCAUCAAUGUACCUCCACATT against ETV4, the median seed-adjusted z-score was -0.186.

Turning to CUUCAAGAAUAAGUACGAATT against KRT7, the median seed-adjusted z-score was 0.

In the case of CGAAUUCAGGUCAACAAUATT against TRERF1, the median seed-adjusted z-score is -0.0952.

Regarding CCCUUGAAGGCAAAGAUCATT against OPRK1, the median seed-adjusted z-score was -1.08 (active).

On to GGGUCAUUCUAUGGGCAAATT against OGFOD2, for which the median seed-adjusted z-score is 0.493.

As for CCAUUUGACUUUAUGGAGATT against RRM2, the median seed-adjusted z-score is -3.84 (active).

With GGAUAAUGGAGAACUCAGATT against NSFL1C, the median seed-adjusted z-score is -0.0899.

Turning to GCAGAAGGCUCAGUAGCUATT against NAT5, the median seed-adjusted z-score is -0.0124.
